Screens (PubChem)
This is a sample that favours compounds with a hit; in the whole collection about 32% have one here.
CYP2C9 inhib: blockers of cytochrome P450 2C9 activity – biochemical, luminescence, ADME assay, primary screen | P11712 | CYP2C9 Supersomes, luciferin-H conversion | inhibition, % at 5 µM | hit rate 20% among 96,000;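 active = blocking of liver enzyme CYP2C9 beyond about 50% at 5 µM, limit read from the data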
CYP2C9 act: human CYP2C9 activators, primary screen, biochemical, luminescence; Cytochrome P450 2C9 (Homo sapiens), P11712; recombinant CYP2C9, luciferin-H conversion; stronger effect = higher value; factor 1 = untreated enzyme, 0 = blocked; activation factor at 5 µM; hit rate 1.4% among 96,000;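 active = activation factor of 2 or more for CYP2C9 at a 5 µM dose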
CYP2C19 activ: human CYP2C19 activators, primary screen, biochemical, luminescence. Cytochrome P450 2C19 (Homo sapiens), P33261. recombinant CYP2C19, luciferin-H EGE luminescence; stronger effect = higher value; 0 = fully inhibited enzyme, 1 = untreated enzyme. activation factor at 5 µM. 96,000 tested, under 10 active;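 active = activation factor of at least 2 at 5 µM in the primary screen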
Target sequence (P33261 whole entry, looked up): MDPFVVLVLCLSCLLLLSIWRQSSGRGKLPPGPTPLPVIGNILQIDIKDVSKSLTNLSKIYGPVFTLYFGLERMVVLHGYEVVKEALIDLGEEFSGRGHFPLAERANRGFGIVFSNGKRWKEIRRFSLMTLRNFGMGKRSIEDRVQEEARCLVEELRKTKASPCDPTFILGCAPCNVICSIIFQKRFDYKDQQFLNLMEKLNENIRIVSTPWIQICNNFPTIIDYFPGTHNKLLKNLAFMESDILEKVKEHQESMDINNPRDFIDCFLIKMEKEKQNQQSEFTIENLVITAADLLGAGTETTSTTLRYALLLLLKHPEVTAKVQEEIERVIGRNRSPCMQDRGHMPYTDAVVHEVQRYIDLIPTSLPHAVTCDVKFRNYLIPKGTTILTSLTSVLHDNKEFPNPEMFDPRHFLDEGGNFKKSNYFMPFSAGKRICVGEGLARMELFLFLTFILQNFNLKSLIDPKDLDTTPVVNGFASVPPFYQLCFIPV
CYP2C19 inh: blockers of cytochrome P450 2C19 activity – biochemical, luminescence, ADME assay, primary screen | P33261 | CYP2C19 Supersomes, luciferin-H EGE luminescence, 30 min | inhibition, % at 5 µM | hit rate 21% among 96,000 | AID 778, 2007;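 active = CYP2C19 inhibition above a set limit at 5 µM in the primary screen, cut at about 50% in these data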
PostGolgi ctrl: growth inhibition of yeast control strain, primary screen, counter-screen for post-Golgi transport modulator project. hit rate 5% among 98,000. inhibition, % at 10 µM. AID 738, 2007. efflux-deficient yeast background strain, growth absorbance A615, 16 h
PostGolgi yeast: phenotypic screen on post-Golgi transport, primary screen; post-Golgi transport phenotypic cell assay; inhibition, % at 10 µM; hit rate 0.9% among 98,000;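 note: yeast cells grown in 1536-well plates; yeast grown about 18 h at 30C before absorbance read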
Numbers stand for hits; – = inactive; · = no result given. Cut-off read from the data, not from the text of the source, unless noted: active = inhibition above about 30%; inactive = the rest.

SMILES | CYP2C9 inhib | CYP2C9 act | CYP2C19 activ | CYP2C19 inh | PostGolgi ctrl | PostGolgi yeast
O=C(CSc1ccc(Cl)cc1)N1CCN(c2c(Cl)cccc2[N+](=O)[O-])CC1 | 71 | – | – | – | – | 41
COC(=O)CSc1nnc(CNC(=O)c2cccs2)n1-c1cc(OC)ccc1OC | – | – | – | – | – | –
O=C(NC1CCCCCC1)C1C2C=CC3(CN(Cc4cccnc4)C(=O)C13)O2 (centres undefined) | – | – | – | – | – | –
CCOC(=O)c1c(NC(=O)Cn2nnc3ccccc32)sc2c1CCC(C)C2 (centres undefined) | 88 | – | – | 61 | – | –
CC1CCc2ccccc2N1C(=O)c1cccs1 (centres undefined) | – | – | – | – | – | –
CCCC(c1nnnn1CCOC)N(Cc1cc2cc(C)c(C)cc2[nH]c1=O)CC1CCCO1 (centres undefined) | – | – | – | – | – | –
C=C(C)COc1ccc2oc(C)c(C(=O)OCCOC)c2c1 | 60 | – | – | 84 | – | –
O=C(Nc1nccs1)c1ccc(S(=O)(=O)NCC2CCCCC2)cc1 | – | – | – | – | 41 | –
Cc1cc2cc(C(c3nnnn3Cc3ccccc3)N3CCc4ccccc43)c(=O)[nH]c2cc1C (centres undefined) | 68 | – | – | – | – | –
O=C(Cn1cc(C(=O)c2cccs2)c2ccccc21)NCC1CCCO1 (centres undefined) | – | – | – | 67 | – | –
CCOC(=O)c1ccc(Oc2nc(OC)nc(N(C)C)n2)cc1 | · | · | · | · | – | –
CS(=O)(=O)N(CCc1ccccc1)CC(=O)N1CCCCC1 | – | – | – | – | – | –
CN1CCN(CCCNC(=O)c2cc3c(-c4ccc(Cl)cc4)nn(C)c3s2)CC1 | – | – | – | – | – | –
C/C(Nc1cccc(F)c1)=C(/C#N)C(N)=O | 68 | – | – | – | – | –
Cn1c(=O)oc2cc(S(=O)(=O)NC3CCCc4ccccc43)ccc21 (centres undefined) | – | – | – | – | – | –
Cc1ccc(SC(CC(=O)c2ccc(C)cc2)C(=O)O)cc1 (centres undefined) | 94.8 | – | – | – | – | –
CCC(C)NS(=O)(=O)c1ccc(S(=O)(=O)N2CCCC3(CCCCC3)C2)cc1 (centres undefined) | 74 | – | – | – | – | –
CCCc1cc(=O)[nH]c(SCC(=O)CSc2nc(CCC)cc(=O)[nH]2)n1 | 70 | – | – | – | – | –
O=C(c1cc2n(n1)C(C(F)(F)F)CC(c1ccco1)N2)N1CCc2ccccc2C1 (centres undefined) | – | – | – | – | – | –
Cc1nnc(SCc2ccc(Cl)cc2Cl)[nH]c1=O | 80 | – | – | – | – | –
COc1ccc(OC)c(-c2nnc(-c3ccc(C)o3)o2)c1 | – | – | – | – | – | –
CC(O)(CS(=O)(=O)Cc1cccc(C(F)(F)F)c1)C(=O)Nc1cccc(C(F)(F)F)c1 (centres undefined) | – | – | – | – | – | –
COc1cccc(-n2nc(C(=O)O)c3ccccc3c2=O)c1 | – | – | – | 50 | – | –
Cc1cc2c(cc(C(=O)NCc3cccnc3)n2Cc2ccc(Cl)cc2)o1 | 91 | – | – | 91 | – | –
O=C(CN1CCCN(S(=O)(=O)c2ccc(F)cc2)CC1)Nc1ccccc1Br | · | · | · | · | 41 | –
SMILES | CYP2C9 inhib | CYP2C9 act | CYP2C19 activ | CYP2C19 inh | PostGolgi ctrl | PostGolgi yeast
Cn1c(-c2ccccc2)cc2c3no[n+]([O-])c3ccc21 | – | – | – | 80 | 94 | 74
O=C(Cn1cnc2cc([N+](=O)[O-])ccc2c1=O)Nc1ccc2c(c1)CCC2 | – | – | – | – | – | –
CCOC(=O)C1=C(CNCc2ccc(C)cc2)NC(=O)NC1c1ccc(OC)cc1 (centres undefined) | – | – | – | – | – | –
Cc1ccc(N2C(=O)N(CC(=O)NCc3ccc(Cl)cc3)C(=O)C2C)cc1 (centres undefined) | – | – | – | 73.8 | – | –
C=CCN=C(NC#N)SCC(=O)c1cccc(OC)c1 | – | – | – | 95 | – | –
CC1=C(C(=O)OCc2ccc3c(c2)OCO3)C(c2ccc(F)cc2)NC(=O)N1 (centres undefined) | 52.4 | – | – | – | – | –
CCc1ccc2nc(-c3cccc(C)c3)nc(SCC(=O)NCC3CCCO3)c2c1 (centres undefined) | 75 | – | – | 60 | – | –
COC(=O)C1=C(C)NC(C)=C(C(=O)OC)C1c1ccc(OC(=O)c2ccco2)cc1 | 57 | – | – | – | – | –
COc1cccc(N2CCN(C(=S)NCCc3ccccc3)CC2)c1 | – | – | – | – | – | –
Cc1ccc(-c2nnn(CC(=O)N(Cc3cccs3)C(C(=O)NC3CCCC3)c3ccco3)n2)o1 (centres undefined) | – | – | – | – | – | –
Cc1ccc(-c2csc3ncnc(N4CCN(C(=O)c5ccccc5)CC4)c23)cc1 | 79 | – | – | 73 | 32 | –
O=C1C2C3C=CC(C3=C3CCCCC3)C2C(=O)N1Cc1ccccc1 (centres undefined) | 55 | – | – | – | – | –
COCCCNC(=O)c1ccc(Cn2c(=O)c3ccccc3n(Cc3ccccc3C#N)c2=O)cc1 | 59 | – | – | 52 | – | –
Cc1cccc(-n2c(Cc3cc(=O)[nH]c(=O)[nH]3)nnc2SCC(=O)NCC2CCCO2)c1 (centres undefined) | – | – | – | – | – | –
O=C(c1ccccc1F)N1CCN(S(=O)(=O)c2ccc(S(=O)(=O)N3CCCCC3)cc2)CC1 | – | – | – | 80 | – | –
Cc1c(N=c2c(=O)c3ccccc3c2=O)c(=O)n(-c2ccccc2)n1C | · | · | · | · | – | –
CCOC(=O)c1nnn(-c2nc(N3CCCC3)nc(N3CCCC3)n2)c1-c1ccccc1 | – | – | – | 51.0 | – | –
O=C(Nc1ccccc1C(=O)NCCCn1ccnc1)c1ccccc1 | 96 | – | – | 84 | – | –
CCCCNC(=O)CS(=O)Cc1nc(-c2cccc(Cl)c2)oc1C (centres undefined) | 61.9 | – | – | – | – | –
Cc1ccnc(NC2c3ccccc3C(=O)N2Cc2ccccc2Cl)c1 (centres undefined) | – | – | – | – | – | –
Cc1ccccc1NC1=C(C(=O)c2ccccc2)N(C)S(=O)(=O)c2ccccc21 | 63 | – | – | 56 | – | –
CCC(=O)N(Cc1cc2c(C)cc(C)cc2[nH]c1=O)C1CCCCC1 | – | – | – | – | 47 | –
COC(=O)C(C)Sc1nnc(Cc2cc(=O)[nH]c(=O)[nH]2)n1-c1ccc(OC)cc1 (centres undefined) | – | – | – | – | – | –
Cc1ccc(N(CC(O)CN(C)C)S(=O)(=O)c2ccccc2)cc1 (centres undefined) | – | – | – | – | – | –
C=CCn1c(SCC(=O)Nc2ccc(C)cc2C)nnc1-c1cccnc1 | 87 | – | – | – | – | –
SMILES | CYP2C9 inhib | CYP2C9 act | CYP2C19 activ | CYP2C19 inh | PostGolgi ctrl | PostGolgi yeast
O=C(NCCCN1CCCC1=O)c1cccs1 | – | – | – | – | – | –
O=c1oc2ccccc2c(O)c1CN1CCCCC1 | 94 | – | – | 52 | 30 | –
CN(C)CCNC(=O)c1c(O)c2c([nH]c1=O)CCCC2 | – | – | – | – | – | –
CC(=NCc1ccco1)c1c(O)n(C2CCCCC2)c(=O)[nH]c1=O | 55 | – | – | 97 | 44 | –
CCNc1nc2nonc2nc1NCC | – | 2.6 | – | – | – | –
Cc1cccc(-n2nnc(C(=O)NCc3ccccn3)c2N)c1 | – | – | – | – | – | –
